Results published in PubChem BioAssay (NCATS).
Results filed as inconclusive are left out. The source made the active and inactive calls. Unless noted, calls come from the whole dose curve; as a rule, active = well fitted curve in the direction sought with a large enough effect; inconclusive = small, poorly fitted or top-dose-only effect, or another doubt; inactive = no such curve, though single readings can be large; an effect the other way counts as inactive or inconclusive.

Assays:
[1] = High-throughput drug toxicity screening in the BPDCN cell line Gen2.2 (AID 1224824; call rule not given here;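 note: cells exposed to compounds for 48 h before reading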); conditions: Gen2.2 BPDCN cells; at 45.8 µM (top of the series) unless noted
In short: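 Readout is ATP luminescence from Gen2.2 cells after two days of drug exposure in serum-containing medium at 37 °C. Values express percent activity, with vehicle defining full signal and 9.2 uM bortezomib defining zero.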

[2] = High-throughput drug toxicity screening in the BPDCN cell line Cal-1 (AID 1224825; call rule not given here); conditions: Cal-1 BPDCN cell viability, qHTS; at 45.8 µM (top of the series) unless noted
In short: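 Cal-1 cells, 500 per well in phenol-red-free RPMI with 10% FBS, exposed to compounds for 48 hours at 37C, 5% CO2. Viability read by CellTiter-Glo luminescence; percent activity normalized to DMSO (100%) and 9.2 uM bortezomib final (0%).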

[3] = qHTS assay for measurement of the activity of small molecule inhibitors on Zika virus induced Caspase-3 activity in human iPSC derived neural progenitor cells (hNPCs) (AID 1224857); note: % of control where 0% means no effect; nearly all actives have a fitted effect of over 65% in size
In short: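 hNPCs seeded 350 cells/well, cultured 16–20 h; compounds added 1 h before ZIKV (2 FFU/cell), 37 C 6 h. Caspase-Glo 3/7 luminescence after 30 min RT; % inhibition from induction scaled to uninfected (0%) and infected (100%) wells.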

[4] = qHTS assay for measurement of the activity of small molecule inhibitors on Zika virus induced Caspase-3 activity in human astrocytoma cells (AID 1224859);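 note: plate controls were ZIKV-infected untreated cells for no effect and uninfected cells for full effect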
In short: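 Luminescence read-out (Caspase-Glo 3/7, 30 min RT) of caspase activity in SNB-19 cells infected 6 h with ZIKV, 2 FFU/cell, after 1 h compound pretreatment; % inhibition from induction normalised to uninfected (0%) and infected (100%) wells.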

[5] = qHTS assay to identify small molecule inhibitors of chordoma cells - UCH-1 (AID 1259355); note: % is set by controls: 0 for no effect and ±100 for the full control effect; nearly all actives have a fitted effect of over 55% in size
In short: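 Cells (800/well) were seeded and left overnight at 37 C, 5% CO2, then treated with drugs at 15 concentrations plus a combination mix of auranofin, camptothecin, doxorubicin, rubitecan and topotecan. Viability after 48hr was read by CellTiter-Glo luminescence.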

[6] = qHTS profiling of the MIPE4 collection as inhibitors of Plasmodium falciparum (HB3) proliferation (AID 743347; call rule not given here;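 note: plate controls were DMSO vehicle wells for no effect and artemisinin wells for full effect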); conditions: P. falciparum HB3 in erythrocytes, SYBR Green DNA, 72 h; at 28.5 µM (top of the series) unless noted
In short: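 Erythrocytes infected with P. falciparum (0.3% parasitemia, 2.5% hematocrit) incubated with compounds 72 h at 37 C, 5% CO2. Lysis with saponin/Triton buffer containing SYBR Green I, overnight at room temperature in the dark; DNA fluorescence (485/535 nm) normalised to 0.29 uM artemisinin and DMSO.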

[7] = qHTS Screen of the MIPE 4.0 Collection Against Ewings Sarcoma (TC71) (AID 1259253); note: nearly all actives have a fitted effect of over 40% in size; note: potency is the fitted concentration of half-maximal effect
In short: (§1)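 Viability screen: 48 h incubation at 37C, 95% humidity, 5% CO2 with serially titrated compound, followed by CellTiter-Glo readout.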

[8] = qHTS Screen of the MIPE 4.0 Collection Against Ewings Sarcoma (EW8) (AID 1259255); note: nearly all actives have a fitted effect of over 35% in size; note: potency is the fitted concentration of half-maximal effect;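 for viability: 100% = DMSO-treated cells and 0% = medium-only wells without cells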
In short: as §1

[9] = qHTS Screen of the MIPE 4.0 Collection Against Ewings Sarcoma (TC32) (AID 1259256); note: nearly all actives have a fitted effect of over 45% in size; note: potency is the fitted concentration of half-maximal effect
In short: as §1

[10] = qHTS Screen of the MIPE 4.0 Collection Against Ewings Sarcoma (RDES) (AID 1259252); note: nearly all actives have a fitted effect of over 35% in size; note: potency is the fitted concentration of half-maximal effect
In short: as §1

| SMILES | cell viability, % of control (lower = more cytotoxic) [1] | viability (% of control) [2] | Potency [3] | Potency [4] | Potency [5] | growth, % of control [6] | Potency [7] | Potency [8] | Potency [9] | Potency [10] |
| --- | --- | --- | --- | --- | --- | --- | --- | --- | --- | --- |
| CCOC(=O)Nc1ccc(NCc2ccc(F)cc2)nc1N | 166% | 96.5% | inactive | inactive | inactive | – | – | – | – | – |
| CN(C)CCC=C1c2ccccc2C=Cc2ccccc21 | 41.3% | 67.7% | inactive | inactive | inactive | 68.3% | 20.9 µM (active) | 16.6 µM (active) | 16.6 µM (active) | – |
| O=C(C1CCCCC1)N1CC(=O)N2CCc3ccccc3C2C1 (stereo unspecified) | 246% | 105% | inactive | inactive | inactive | – | – | inactive | inactive | – |
| NC(=O)OCC(COC(N)=O)c1ccccc1 | 156% | 96.1% | inactive | inactive | inactive | 63.7% | – | – | 5.9 µM (active) | inactive |
| O=C1N(c2ccccc2)c2ccccc2C1(Cc1ccncc1)Cc1ccncc1 | 266% | 130% | inactive | inactive | inactive | 106% | 16.6 µM (active) | inactive | inactive | – |
| Clc1ccc(C(c2ccccc2Cl)C(Cl)Cl)cc1 (stereo unspecified) | 22.5% | 18.1% | inactive | inactive | inactive | 50.8% | – | – | – | – |
| Fc1ccc([C@@H]2CCNC[C@H]2COc2ccc3c(c2)OCO3)cc1 | 66.2% | 79% | inactive | inactive | – | 58.5% | – | – | – | inactive |
| CCOC(=O)C(C)(C)Oc1ccc(Cl)cc1 | 163% | 22.1% | inactive | inactive | inactive | 104% | – | – | inactive | inactive |
| CN(C)CCOC(c1ccccc1)c1ccccc1 | 136% | 38.8% | inactive | inactive | – | 100% | – | inactive | – | – |
| C[C@@H]1CC(=O)NN=C1c1ccc(NN=C(C#N)C#N)cc1 | 7.71% | 5.81% | inactive | inactive | inactive | 9.14% | – | 20.9 µM (active) | 20.9 µM (active) | – |
| Cc1cnc(C(=O)NCCc2ccc(S(=O)(=O)NC(=O)NC3CCCCC3)cc2)cn1 | 112% | 58.3% | inactive | inactive | inactive | 3.73% | – | – | – | – |
| Cc1cn([C@H]2C[C@H](N=[N+]=[N-])[C@@H](CO)O2)c(=O)[nH]c1=O | 59.6% | 78.5% | inactive | – | inactive | 588% | inactive | inactive | inactive | inactive |
| COc1ccccc1N1CCN(CC(O)COc2cccc3ccccc23)CC1 (stereo unspecified) | 156% | 112% | inactive | inactive | – | 74.7% | 16.6 µM (active) | inactive | – | – |
| COc1cc2nc(N3CCN(C(=O)c4ccco4)CC3)nc(N)c2cc1OC | 8.89% | 5.38% | inactive | inactive | – | 2.87% | – | 18.7 µM (active) | – | – |
| CN1CCN(C2=Nc3cc(Cl)ccc3Nc3ccccc32)CC1 | 121% | 83.1% | inactive | – | – | – | – | – | – | inactive |
| Cc1ccc(C(=O)Nc2ccc(S(=O)(=O)O)c3cc(S(=O)(=O)O)cc(S(=O)(=O)O)c23)cc1NC(=O)c1cccc(NC(=O)Nc2cccc(C(=O)Nc3cc(C(=O)Nc4ccc(S(=O)(=O)O)c5cc(S(=O)(=O)O)cc(S(=O)(=O)O)c45)ccc3C)c2)c1 | 58.9% | 102% | inactive | inactive | inactive | 66.1% | – | inactive | – | – |
| CC(CCc1ccc(O)cc1)NCCc1ccc(O)c(O)c1 (stereo unspecified) | 5% | 9.22% | inactive | inactive | – | 92.8% | 23.5 µM (active) | 23.5 µM (active) | – | – |
| CN1CCN(CCCN2c3ccccc3Sc3ccc(Cl)cc32)CC1 | 107% | 22.7% | inactive | inactive | – | 7.64% | – | – | 26.4 µM (active) | – |
| Cn1cnc2c1c(=O)[nH]c(=O)n2C | 12.2% | 13.2% | inactive | inactive | inactive | 9% | 23.5 µM (active) | 23.5 µM (active) | 23.5 µM (active) | – |
| Cc1ccc(-c2cc(C(F)(F)F)nn2-c2ccc(S(N)(=O)=O)cc2)cc1 | 250% | 90.2% | inactive | – | inactive | 7.95% | 13.2 µM (active) | 20.9 µM (active) | 11.8 µM (active) | 4.18 µM (active) |
| Cc1cn([C@H]2C=C[C@@H](CO)O2)c(=O)[nH]c1=O | 82.4% [at 92.2 µM] | 100% [at 92.2 µM] | inactive | inactive | inactive | 618% [at 57.5 µM] | – | inactive | inactive | – |
| CC(C)Cc1ccc(C(C)C(=O)O)cc1 (stereo unspecified) | 116% [at 23.2 µM] | 113% [at 23.2 µM] | inactive | – | inactive | 94.2% [at 9.64 µM] | inactive | inactive | inactive | inactive |
| CN1C(C(=O)Nc2ccccn2)=C(O)c2ccccc2S1(=O)=O | 61.5% | 8.08% | inactive | – | inactive | 90.6% | – | – | – | – |
| CN(C)CCCN1c2ccccc2CCc2ccc(Cl)cc21 | 29.4% | 11.8% | inactive | – | – | 21.5% | – | 2.96 µM (active) | 2.96 µM (active) | 0.662 µM (active) |
| CC(=O)OCC(CCn1cnc2cnc(N)nc21)COC(C)=O | 153% | 106% | inactive | – | inactive | 98.2% | – | inactive | inactive | inactive |
| O=C1Cc2cc(CCN3CCN(c4nsc5ccccc45)CC3)c(Cl)cc2N1 | 199% | 94.5% | inactive | – | inactive | 9.47% | – | 23.5 µM (active) | 23.5 µM (active) | – |
